Measurements published in PubChem BioAssay AID868 (SRMLSC, 2007).
Out of some 190,000 compounds screened, about 3,500 (1.8%) were called active. Shown is part of a subset that was picked to be rich in actives. A number with no mark means an inactive call.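 Rule for the calls: active = inhibition above a set limit, 3 SD over mean compound inhibition (cut at about 8.4% in these data); inactive = the rest.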

Assay: inhibitors of the yeast RAM network, primary screen, dse1pr::URA3 reporter, 5-FOA selection (AID 868);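 note: 0% = DMSO-only wells with no growth and 100% = 10 µM 1-NA-PP1 full growth; inhibition rescues growth on 5-FOA so higher OD means more RAM inhibition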
Conditions: S. cerevisiae dse1pr::URA3 reporter, 5-FOA growth OD615, 2 d; at 50 µM; stronger effect = higher value; analog-sensitive cbk1-as2 kinase mutant strain
Work on `CCN(CC)C(=O)C(=O)Nc1cccc(Br)c1` yielded an inhibition of 1.63%.
In the case of `Cc1ccc(-n2c(SCC(=O)N/N=C/C=C/c3ccccc3[N+](=O)[O-])nc3ccccc3c2=O)cc1`, the inhibition is reported as 10.3% (active).
`CCOc1c(Cl)cc(/C=N/O)cc1OC` showed an inhibition of 2.16%.
Molecule `O=C(Nc1ccc2c(c1)CCC2)c1ccc(Br)s1` has an inhibition of 1.86%.
`Cc1ccc(N(C(=O)C(F)(F)F)C(C(=O)NC2CCCCC2)c2ccncc2)cc1C` (centres undefined) showed an inhibition of 4.82%.
Work on `C=CCOC(=O)C1=C[C@@H](c2ccccc2)C[C@@H](OCc2ccc(CO)cc2)O1` yielded an inhibition of 1.5%.
Work on `COc1cccc(OC)c1C(=O)Nc1ccc(N2CCCCC2)cc1` yielded an inhibition of 0.91%.
For `Cc1ccc(C(=O)/C=C/Nc2ccc(S(=O)(=O)Nc3onc(C)c3C)cc2)cc1`, the inhibition was 11% (active).
`CCN1CCN(C(=O)CN(C)S(=O)(=O)c2ccc3ccccc3c2)CC1` gave an inhibition of 1.12%.
With `O=C(CCC(=O)OCc1cccc(C(=O)Oc2ccccc2)c1)Nc1cccc2ccccc12` the inhibition was 15.2% (active).
Molecule `COc1ccc(-n2nc3c(c2NC(=O)Cc2cccc(C)c2)CS(=O)C3)cc1` (centres undefined) has an inhibition of 0.7%.
`CCNC(=S)N1CCC(c2nc3cc(C)c(C)cc3[nH]2)CC1` gave an inhibition of -0.13%.
In the case of `Cc1ccc(CN2CCN(Cc3ccc4ncccc4c3)CC2CCO)cc1` (centres undefined), the inhibition is reported as 0.13%.
With `CCOc1ccc(/C=N/OCC(=O)NCc2cccs2)cc1` the inhibition was 0.76%.
For `COc1ccc(C=Nc2cccc3ncccc23)cc1`, the inhibition was 0.48%.
`N#Cc1ccc(-c2ccc(Cl)cc2)nc1Oc1ccc(F)cc1` showed an inhibition of 3.94%.
In the case of `Cc1ncoc1C(=O)N1CCCC(C(=O)c2ccc3c4c(cccc24)CC3)C1` (centres undefined), the inhibition is reported as 1.14%.
`COc1ccc(C2=CC(c3cccc(OC)c3)n3nnnc3N2)cc1` (centres undefined) showed an inhibition of 5.23%.
For `CSc1ccccc1-c1nnc(-c2ccc(Cl)cc2)o1`, the inhibition was 15.5% (active).
In the case of `O=C(NCc1ccccc1)C1=C[C@@H](c2ccc(C(F)(F)F)cc2)C[C@@H](OCc2ccc(CO)cc2)O1`, the inhibition is reported as 12.2% (active).
Molecule `O=C(CN1CCN(S(=O)(=O)c2ccc(Br)cc2)CC1)Nc1ccccc1C(=O)c1ccccc1` has an inhibition of 3.25%.
For `Cc1cc(C)cc(NC(=O)CSCc2cnn(-c3ccccc3)c2-n2cccc2)c1`, the inhibition was 13.3% (active).
In the case of `COc1cccc(CN2CCNC(=O)C2CC(=O)N(C)CCc2ccccn2)c1` (centres undefined), the inhibition is reported as 0.39%.
With `Cc1ccccc1NS(=O)(=O)CCCCC(Cl)(Cl)Cl` the inhibition was 1.86%.
With `Cc1cccc(/C(N)=N/OC(=O)c2ccccc2Cl)c1` the inhibition was -0.84%.
`COc1cc(OC)cc(-c2nnc(N(C)C(=O)c3ccncc3)s2)c1` gave an inhibition of 0.96%.
For `c1ccc(-c2csc(N3CCc4ccccc4C3)n2)cc1`, the inhibition was 12% (active).
In the case of `Cn1c(=O)c(Sc2ccc(Cl)cc2)c(O)c2ccccc21`, the inhibition is reported as 1.1%.
In the case of `Cc1ccccc1-c1nc(CS(=O)(=O)CC(=O)N2CCc3ccccc3C2)c(C)o1`, the inhibition is reported as 3.54%.
In the case of `O=C1/C(=C/c2cccs2)CCC1C1CCCC1` (centres undefined), the inhibition is reported as 2.26%.
`CCc1nnc(NC(=O)CCC(=O)NCc2ccccc2OC)s1` gave an inhibition of 1.08%.
For `Cc1ccn(CC(=O)N2N=C(C(F)F)CC2(O)C(F)F)n1` (centres undefined), the inhibition was 0.78%.
With `Cc1cc(C2=NNC(=Nc3ccc(S(=O)(=O)N4CCOCC4)cc3)SC2)c(C)n1CC1CCCO1` (centres undefined) the inhibition was 5.9%.
In the case of `Cc1ccc2[nH]c(=O)c(CN(CC3COCCO3)C(=O)Nc3ccccc3C)cc2c1` (centres undefined), the inhibition is reported as 0.63%.
Work on `COc1ccc(OCC(=O)OCC(=O)Nc2ccc(S(=O)(=O)N3CCCCC3)cc2)cc1` yielded an inhibition of 4.54%.
`O=C(Nc1nnc(SCc2ccc(Cl)cc2Cl)s1)C1COc2ccccc2O1` (centres undefined) showed an inhibition of 4.44%.
Work on `CN(C)CCSc1nc(N)c2c3c(sc2n1)COC(C)(C)C3` yielded an inhibition of 0.35%.
Molecule `Nc1nc(SCc2ccccc2Cl)n[nH]1` has an inhibition of 2.44%.
`CCSc1nnc(-c2cc3c(s2)-c2ccccc2CC3)o1` gave an inhibition of 2.39%.
`Cc1c(C=O)n(C)n(-c2ccccc2)c1=O` showed an inhibition of 2.38%.
For `N#C/C(=C\C1=C(N2CCOCC2)C(=C\c2ccccc2)/CC1)C(=O)Nc1ccccc1F`, the inhibition was 11.8% (active).
Work on `COc1ccc(OC)c(/C=C/C(=O)OCC(=O)Nc2ccc3c(c2)OCCO3)c1` yielded an inhibition of 7.42%.
Work on `CC(=O)c1cc(-c2ccccc2)n(CC(=O)NC2CCCCC2)c1C` yielded an inhibition of 1.07%.
`CC(=O)Nc1ccc(NC(=O)CSCc2cnn(-c3ccccc3)c2-n2cccc2)cc1` gave an inhibition of 0.44%.
For `Cc1cc(C)nc(NS(=O)(=O)c2ccc(N/C=C\C(=O)c3cccs3)cc2)n1`, the inhibition was 3.54%.
In the case of `O=C(CCCNS(=O)(=O)c1cccc2nsnc12)NCCN1CCN(c2ccccc2F)CC1`, the inhibition is reported as -1.28%.
`COc1c(C)cc(C(=O)C2CCCN(S(=O)(=O)c3c(C)noc3C)C2)cc1C` (centres undefined) gave an inhibition of 5.32%.
`CCS(=O)(=O)Nc1ccc(C2=NN(C(C)=O)C(c3cccs3)C2)cc1` (centres undefined) gave an inhibition of -0.12%.
For `CC(C)c1cc(NCc2ccccn2)n2c(nc3ccccc32)c1C#N`, the inhibition was -0.26%.
Molecule `CCCN(CCC)C(=S)Nc1cc(C(=O)OC)ccc1C(=O)OC` has an inhibition of -0.65%.
`COc1cc(CN(C)Cc2nc3cc(C(F)(F)F)ccc3c(=O)[nH]2)ccc1OC(F)F` showed an inhibition of 2.67%.
`CCCn1c(=O)c2c(C(F)(F)F)cc(-c3cccs3)nc2n(CCC)c1=O` showed an inhibition of 2.68%.
`CCn1c(=O)cc(O)c2ccccc21` gave an inhibition of -0.4%.
`COC(=O)C1=C(C(=O)OC)C(c2cc([N+](=O)[O-])ccc2O)c2sc(=O)[nH]c2S1` (centres undefined) showed an inhibition of -0.84%.
With `CCC(C)(C)n1nnnc1C(c1cccs1)N1CCN(Cc2ccccc2)CC1` (centres undefined) the inhibition was 0.11%.
For `C=CCOC(=O)C1=C(C)NC(SCC(=O)OCC)=C(C#N)C1c1ccc(C)cc1` (centres undefined), the inhibition was 17.7% (active).
In the case of `Clc1ccccc1CSc1nnc(-c2ccco2)c(-c2ccco2)n1`, the inhibition is reported as 16% (active).
For `CN(c1ccccc1)c1ccc(/C=c2\s/c(=C(/C#N)C(=O)C(C)(C)C)n(Cc3ccco3)c2=O)cc1`, the inhibition was 22.5% (active).
For `COC(=O)c1sc(NC(=O)c2csc3c2CCCC3)nc1C`, the inhibition was 3.89%.
`CC1CC(C)(C)NC(=S)N1CCC(=O)N1CCN(Cc2ccccc2)CC1` (centres undefined) gave an inhibition of -0.49%.
Work on `COc1ccc(CCN2C(=O)c3[nH]nc(-c4ccccc4O)c3C2c2ccc(C)cc2)cc1OC` (centres undefined) yielded an inhibition of 1.8%.
Work on `O=C(Cc1coc2ccc3ccccc3c12)NCc1cccs1` yielded an inhibition of 1.23%.
For `Fc1ccc(-n2c(Cc3ccccc3)nnc2SCc2nc(-c3ccc(Cl)cc3)no2)cc1`, the inhibition was 14.2% (active).
For `CC1CCN(C(=S)c2cccc([N+](=O)[O-])c2)CC1`, the inhibition was -0.74%.
For `CC1=C(C(=O)Nc2ccccc2)C(c2ccco2)C(C#N)=C(SCC(N)=O)N1` (centres undefined), the inhibition was -0.14%.
Work on `CC(=O)N1CCN(c2cccc(C)c2C)CC1` yielded an inhibition of 2.09%.
For `COc1ccc2c(c1)c(=O)c(C(=O)c1ccc(Cl)cc1)cn2CC(=O)Nc1ccc(F)cc1`, the inhibition was 3.22%.
For `COc1cc(N2CCCC2)c(OC)cc1/C=C(/C#N)c1cccc(Br)c1`, the inhibition was 8.59% (active).
Molecule `O=C(Nc1cc(S(=O)(=O)N2CCOCC2)ccc1Cl)c1cc(=O)c2ccccc2o1` has an inhibition of 1.91%.
`CC12CN(NC(=O)c3ccc(Cl)cc3)C3(C#N)CC1CCC23C` (centres undefined) gave an inhibition of -0.13%.
Work on `Cc1ccc(S(=O)(=O)NC(C(=O)N2CCOCCOCCOCCOCC2)c2ccccc2)cc1` (centres undefined) yielded an inhibition of 2%.
With `CC(=O)c1ccc(S(=O)(=O)Nc2ccc(C(=O)NCC(c3ccccc3)N(C)C)cc2)cc1` (centres undefined) the inhibition was 1.76%.
With `COc1ccccc1-n1c(=S)[nH]c2c(sc(=S)n2-c2ccc(C)cc2C)c1=O` the inhibition was 9.12% (active).
In the case of `O=C(CSCc1ccc(Br)cc1)Nc1ccc(S(=O)(=O)N2CCCCCC2)cc1`, the inhibition is reported as 19.5% (active).
With `COc1ccccc1Nc1ncnc2c1oc1ccccc12` the inhibition was 5%.
`Cc1ccc(S(=O)(=O)NCCc2nnc3ccc(SCc4cccnc4)nn23)cc1` showed an inhibition of 0.39%.
With `Cc1nn(-c2ccccc2)c(Cl)c1/C=C/C(=O)c1ccc(O)cc1` the inhibition was 8.5% (active).
In the case of `COc1cc(/C=N/O)cc(Br)c1OCc1cccc(Cl)c1`, the inhibition is reported as 9.47% (active).
With `Cc1ccc(C(=O)N/C(=C\c2ccco2)C(=O)N2CCSCC2)cc1C` the inhibition was -0.85%.
Work on `Cc1sc2c(c1C)c(=O)n(-c1ccccc1)c(=O)n2CC(=O)NCC1CCCO1` (centres undefined) yielded an inhibition of 1.92%.
In the case of `CCOC(=O)Cc1ncccc1C(=O)Nc1ccc(OC(F)(F)F)cc1`, the inhibition is reported as -0.27%.
Molecule `COCCNC(=O)NC(=O)COC(=O)C1(c2ccc(Cl)cc2)CC1` has an inhibition of 0.14%.
`COc1cccc(C(=O)Nc2ccc(N3CCCC3)cc2)c1` showed an inhibition of 1.61%.
In the case of `Cc1cc(C)cc(C(=O)N(CCc2ccccc2)C2=CC3CCC(C2)N3C)c1` (centres undefined), the inhibition is reported as 0.13%.
`COc1ccc(-c2ccc(CCC(=O)O)n2NC(=O)c2ccc(C(C)(C)C)cc2)cc1` gave an inhibition of 5.38%.
In the case of `O=C(CCC(=O)OCC(F)(F)C(F)F)NCc1ccccc1`, the inhibition is reported as -0.39%.
For `CCCCN1C(=O)c2ccc(C(=O)Nc3ccc(S(=O)(=O)N(C)C)cc3)cc2C1=O`, the inhibition was 3.73%.
Molecule `COc1ccc(CC(=O)NCc2nnc(SCC(=O)Nc3nccs3)n2C)cc1` has an inhibition of 6.82%.
`COc1cccc(CNn2cn[nH]c2=S)c1OCc1ccccc1` gave an inhibition of 1.01%.
`O=C(NCc1ccccc1)C1=C[C@H](C2CC2)C[C@H](OCc2ccc(CO)cc2)O1` gave an inhibition of -0.5%.
In the case of `O=C(CCN1C(=O)/C(=C/c2cccs2)SC1=S)NNC(=O)c1cccc(O)c1`, the inhibition is reported as 9.69% (active).
For `O=C(NNC(=S)NCc1ccccc1)c1ccc(OC(F)F)cc1`, the inhibition was 1.5%.
`Cc1ccc(S(=O)(=O)NC(C)C(=O)Nc2ccccc2C(=O)N2CCCC2)cc1` (centres undefined) showed an inhibition of 0.67%.
With `CCC1=C/C(=C\c2ccc3c(c2)OCO3)C(=O)S1` the inhibition was 5.39%.
